Bioassay records from PubChem BioAssay.
The list is not random: actives were taken first. Their share in the collection is about 11%.
Pf growth 48h – P. falciparum growth inhibition at 48 hours (one generation); 310,000 tested, 5.9% active; P. falciparum luciferase growth in erythrocytes, 48 h; Potency, µM (titrated, usually from 28.7 µM), actives largely listed as inhibitors; AID 504832
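Luciferase-expressing P. falciparum in infected erythrocytes (2% hematocrit, 0.1% parasitemia final) in RPMI 1640/0.5% Albumax were exposed to compound for 48 hours at 37 C, 5% CO2; growth read as luminescence.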
NS1 inh – influenza NS1 inhibition | 270,000 tested, 0.4% active | Potency, µM (titrated, usually from 46.1 µM); calls by dose curve; note: actives are rising curves; nearly all actives have a fitted effect of over 50% in size
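OD600 was taken as the measure of yeast growth restored by compound in an NS1-expressing S. cerevisiae strain. Cells had been washed out of glucose medium and diluted 1:100 into galactose -URA medium, pH 6.0.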
AMA1-RON2 inh – disrupts binding of P. falciparum AMA1 to RON2; AlphaScreen AMA1-biotinylated RON2 peptide binding; Potency, µM (series often up to 58.2 µM), hits mostly inhibitors; 360,000 tested, 0.2% active; note: nearly all actives have a fitted effect of over 45% in size
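AMA1 (3D7) with his tag at 25 nM final met compounds first, then biotinylated RON2 peptide at 25 nM; detection used donor plus acceptor beads, 10 µg/mL apiece, read by AlphaScreen after 30 min at room temperature.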
Pf growth 96h – inhibits malaria parasite growth, 96 h; P. falciparum luciferase reporter growth, 96 h; Potency, µM (series often up to 28.7 µM), usual class: inhibitors; 320,000 tested, 6.9% active; AID 504834
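Erythrocytes infected with luciferase-expressing P. falciparum were dispensed at 2% hematocrit and 0.05% parasitemia (final), then incubated with compounds 96 hours at 37 C in 5% CO2. Luminescence after detection reagent addition reported growth.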
Sm TGR inh – inhibitors of Schistosoma mansoni thioredoxin glutathione reductase. purified TGR, DTNB reduction, TNB absorbance 405 nm. AID 485364. 360,000 tested, 3% active. Potency, µM (doses to about 114 µM), usual class: inhibitors. Q962Y6; note: nearly all actives have a fitted effect of over 60% in size
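TGR 20 nM + NADPH 100 uM (dispensed conc.), cpd preinc 15 min RT; start with NADPH (500 uM addition) then DTNB (15 mM addition). Kinetic TNB absorbance, 405 nm filter. Four-parameter Hill fit across titration.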
Hits are given with their value; 0 = inactive; ? = inconclusive; - = not tested or not shown; ! = a repeat was not active; [ ] = another dose, or the depositor's remark. Unless noted, calls come from the whole dose curve; as a rule, active = well fitted curve in the direction sought with a large enough effect; inconclusive = small, poorly fitted or top-dose-only effect, or another doubt; inactive = no such curve, though single readings can be large; an effect the other way counts as inactive or inconclusive.

SMILES	Pf growth 48h	NS1 inh	AMA1-RON2 inh	Pf growth 96h	Sm TGR inh
COc1ccc(-c2[nH]c(-c3ccc(C)cc3)nc2SCC(=O)NCC2CCCO2)cc1 (centres undefined)	-	-	-	-	0
[O-][n+]1ccc(CC(O)(C(F)(F)F)C(F)(F)F)cc1	-	-	0	-	-
CC(=O)[O][Hg][c]1ccccc1	1.5µM	-	-	3µM	-
Fc1ccc(C2CC(c3ccc(F)cc3)n3ncnc3N2)cc1 (centres undefined)	?	0	0	0	0
CC(C)CC(=O)Nc1ccnc(-c2ccncc2)n1	0	0	0	0	-
CCOC(=O)/C=C/C(=O)OCC(=O)Nc1ccc(C)cc1	0	-	0	0	13µM
CCOC(=O)[C@]12CCCC=C1N(CCc1ccc(OC)c(OC)c1)C(=O)[C@H](CC(=O)NCC13CC4CC(CC(C4)C1)C3)C2	-	-	0	-	-
CC(COc1ccccc1)N1CCC(CO)(Cc2ccccc2)CC1 (centres undefined)	?	0	0	0	0
CCOC(=O)/C=C/C(=O)Nc1ccc(S(=O)(=O)Nc2c(C)cc(C)cc2C)cc1	0	0	0	0	0
Cc1ccc(C)c(Nc2ccc3nonc3c2[N+](=O)[O-])c1	0	0	0	?	?
COc1ccccc1/C=N/NC(=O)c1c(-c2ccccc2)noc1C	0	0	0	2.1µM	0
CC(NC(=O)COc1ccc(N(C)S(=O)(=O)c2ccccc2)cc1)c1ccccc1 (centres undefined)	?	0	0	?	0
Cc1cccn2c(=O)c3cc(C(=O)NC4CCS(=O)(=O)C4)sc3nc12 (centres undefined)	-	0	0	0	0
CC(C)c1ccc(N2C(=O)NC(=O)/C(=C\c3cnc(-c4ccccc4)nc3)C2=O)cc1	0	0	0	0	11.2µM
O=C1c2ccccc2C(=O)c2[nH]cnc21	?	0	0	?	0
O=C(NCc1ccccc1)C(c1ccccc1F)N(C(=O)c1csnn1)C1CCCC1 (centres undefined)	0	0	0	?	0
COc1cccc(-c2nnc(SCc3ccc(C#N)cc3)n2Cc2ccco2)c1	?	0	0	0	40µM
CCOc1ccc(Oc2ccc(C(F)(F)F)cc2NC(=O)C2=COCCO2)cc1	15µM	-	0	?	0
Cc1ccc(CN2C(=O)C3(c4ccccc42)N(c2cccc(C(F)(F)F)c2)C(=O)CS3(=O)=O)cc1 (centres undefined)	-	-	-	-	0
O=C1c2oc3ccc(Br)cc3c(=O)c2C(c2cccnc2)N1Cc1ccco1 (centres undefined)	-	0	-	0[5.75 µM]	0[11.4 µM]
Cc1ccc(S(=O)(=O)N(C)C)cc1NC(=O)COC(=O)C1CC(=O)N(c2ccc3c(c2)OCCO3)C1 (centres undefined)	0	-	0	0	0
CCCn1c(=N)c(C(=O)NC2CCCC2)cc2c(=O)n3cccc(C)c3nc21	1.9µM	0	0	?	0
CC1CCN(C(=O)C2CCN(S(=O)(=O)c3ccc(-n4cnnn4)cc3)CC2)CC1	0	0	0	3.7µM	0
O=C(CN1C(=O)C(c2ccccc2)Oc2cccnc21)NCc1ccccc1F (centres undefined)	?	0	0	9.3µM	0
COCCCNC(=O)C(=O)NCCCOC(C)C	0	0	0	12µM	0
SMILES	Pf growth 48h	NS1 inh	AMA1-RON2 inh	Pf growth 96h	Sm TGR inh
CCOC(=O)C1CCCN(C(=O)c2ccc(Cn3c(=S)[nH]c4cc(C(=O)OC)ccc4c3=O)cc2)C1 (centres undefined)	?	-	0	12µM	0
CCc1c(C(C)S(=O)(=O)c2ccc(C)cc2)[nH]c(=O)n1-c1ccc(OC(F)(F)F)cc1 (centres undefined)	-	0	0	?	5.6µM
Cc1ccc(NC(=S)N2CCN(S(C)(=O)=O)CC2)cc1C	0	0	0	?	0
CC1Cc2cc(S(=O)(=O)N3CCC(C(=O)N4CCN(c5ccccc5F)CC4)CC3)ccc2N1C(=O)C1CC1 (centres undefined)	?	0	0	0	0
CCOc1cc(C2CC(=O)Nc3c2c(C)nn3-c2nc(C)cc(C)n2)ccc1O (centres undefined)	-	-	-	-	0
O=C(/C=C/c1ccco1)Nc1cccc(C(=O)Nc2ccccc2C(=O)O)c1	0	0	0	0	4µM
CCCCC1=CC2=CC(=O)C(C)(OC(=O)C3CCCC3)C(=O)C2=CO1 (centres undefined)	?	0	0	0	40µM
CC(=O)c1cccc(NC(=O)COC(=O)C2=COCCO2)c1	0	-	0	0	0
Cc1ccc(N2C(=O)NC(=O)/C(=C/c3cnc(-c4ccccc4)nc3)C2=O)cc1C	0	0	0	0	1.78µM
CC(=O)NCCc1ccc(O)c(O)c1	-	0	-	-	-
COC(CNC(=O)c1ccc2c3c(onc13)-c1ccccc1C2=O)OC	0	0	0	0	12.6µM
O=C1CC(c2ccccc2)CC2=C1C(c1ccccn1)Nc1ccccc1N2 (centres undefined)	0	0	0	-	0
O=C(COC(=O)CNC(=O)c1ccccc1)NCCc1ccccc1	0	-	0	0	0
O=C(Nc1ccc(Cl)cc1)/C(=C/c1ccc([N+](=O)[O-])cc1)c1nc2ccccc2s1	2.1µM	0	-	1.5µM	0
CCOC(=O)C1(Cc2cccc(OC)c2)CCN(Cc2cccc3c2OCO3)CC1	?	0	?	?	0
COc1ccc2c(C#N)c3ccccn3c2c1	0	0	0	0	0
CN1CCN(P(=O)(c2ccccc2)c2nc3ccccc3s2)CC1 (centres undefined)	0	0	0	13.1µM	0
CC[n+]1c(-c2ccccc2)c2cc(N)ccc2c2ccc(N)cc21	0.048µM	-	0	0.003µM!	-
CNCCc1ccc(O)c(O)c1	-	0	7.1µM	-	-
CN1CCN(c2sc(S(C)(=O)=O)nc2S(=O)(=O)c2ccc(Cl)cc2)CC1	?	0	0	12µM	0
Cc1cccc(NC(=S)N2CCN(S(C)(=O)=O)CC2)c1	0	0	0	0	0
CCn1c(=O)c(C(=O)NCc2ccccn2)c(O)c2ccccc21	0	0	0	12µM	0
CN1CC=C(c2c[nH]c3ccccc23)CC1	2.6µM	?	0	0	0
CC1(OC(=O)CCc2ccccc2)C(=O)C=C2C=C(c3ccsc3)OC=C2C1=O (centres undefined)	0	1.3µM	-	0	?
COc1cc(-c2noc(-c3cc(C)[nH]n3)n2)cc(OC)c1OC	-	-	-	-	0
COc1cc(NC(=O)COc2ccc(Cl)cc2)ccc1NC(=O)C(C)C	0	0	0	0	0
N#Cc1cccnc1N1CCN(C(=O)c2[nH]c(C(F)(F)F)nc2-c2ccccc2)CC1	-	-	0	-	-
O=C1c2ccccc2C(=O)c2c1ncn2-c1ccccc1	4.7µM	0	0	0	0
